FMDV FLuc – shows antiviral activity against foot and mouth disease virus; FMDV antiviral cell assay, firefly luciferase signal; Potency, µM (titrated, usually from 57.5 µM), for inactives: top-dose activity change, negative = inhibition, actives largely listed as inhibitors; 0.23% of 120,000 active; AID 1745856; note: nearly all actives have a fitted effect of over 60% in size
FMDV Renilla – shows antiviral activity in FMDV Renilla assay; 0.32% of 120,000 active; FMDV replicon cells, Renilla luciferase signal; Potency, µM (titrated, usually from 57.5 µM), for inactives: top-dose activity change, negative = inhibition, actives largely listed as inhibitors; note: nearly all actives have a fitted effect of over 55% in size
* = called active by the depositor; ! = not active in a repeat; [ ] = remark or other dose. Only some compounds are listed: those with a hit (about 0.45% of all), similar ones and a draw of the others. Calls come from the whole dose curve. % is set by controls: 0 for no effect and ±100 for the full control effect; potency is the fitted concentration of half-maximal effect.

How did CCCN(CCC)C(=O)Cn1cnc2c1c(=O)n(C)c(=O)n2C do in these assays?
FMDV FLuc: -3.1%; FMDV Renilla: -12.9%

How did CC[N+](C)(CC)CC(C[N+](C)(CC)CC)OCc1ccccc1 do in these assays?
FMDV FLuc: 0.1%; FMDV Renilla: 8.0%

Results for CN(CCCNc1cc(C(=O)N2CCOCC2)c2ccccc2n1)C1CCCCC1 ?
FMDV FLuc: -16.2%; FMDV Renilla: -18.2%

Results for Cc1ccc(OCC(O)Cn2c(NCC(=O)O)nc3c2c(=O)n(C)c(=O)n3C)cc1 (stereo unspecified) ?
FMDV FLuc: -6.1%; FMDV Renilla: -15.7%

What do the screens show for `Nc1nccnc1C(=O)NCc1ccc(N2CCCCC2)nc1`?
FMDV FLuc: inconclusive; FMDV Renilla: 5.62µM*

How did CCCCOc1ccc(C(=O)NCCS(=O)(=O)N2CCN(c3ccccc3OC)CC2)cc1 do in these assays?
FMDV FLuc: 17.8µM*; FMDV Renilla: inconclusive

How did COc1ccc2[nH]c(C)c(CCNCc3cccc(F)c3)c2c1 do in these assays?
FMDV FLuc: 3.7%; FMDV Renilla: 35.7%

What do the screens show for `COC(=O)c1ccc(COc2ccc3c(=O)c(-c4ccccc4OC)c(C)oc3c2)cc1`?
FMDV FLuc: 1µM*; FMDV Renilla: -35.2%

What do the screens show for `COc1ccc(C(=O)N2CCC(c3nc4ccccc4s3)CC2)cc1Cl`?
FMDV FLuc: 28.2µM*; FMDV Renilla: inconclusive

Results for Cn1c(=O)c2c(nc(Cl)n2CC(=O)c2ccc(C(C)(C)C)cc2)n(C)c1=O ?
FMDV FLuc: inconclusive; FMDV Renilla: 11.2µM*

What do the screens show for `COc1cc(C(=O)Nc2ccc3oc(C)nc3c2)ccc1C`?
FMDV FLuc: -27.6%; FMDV Renilla: inconclusive

How did CCOC(=O)Cc1ccc(NC(=O)n2ncc3cc(Cl)ccc32)cc1 do in these assays?
FMDV FLuc: 7.94µM*; FMDV Renilla: 7.5%

How did O=C(Nc1nc2c(s1)CCCCC2)c1ccc(Cl)cc1 do in these assays?
FMDV FLuc: -26.3%; FMDV Renilla: 10µM*

How did CCc1ccc(NC(=O)CNC(=O)c2ccc(OC)cc2)cc1 do in these assays?
FMDV FLuc: 21.0%; FMDV Renilla: 1.7%

What do the screens show for `CCC(Sc1nnc(C)n1-c1ccccc1)C(=O)Nc1cc(C)on1` (stereo unspecified)?
FMDV FLuc: 10.5%; FMDV Renilla: 11.0%

How did CNc1nc2c(c(=O)n(C)c(=O)n2C)n1CC(O)COc1ccc(OC)cc1 (stereo unspecified) do in these assays?
FMDV FLuc: inconclusive; FMDV Renilla: 22.4µM*

How did O=S(=O)(c1ccc(F)c(F)c1)N1CCN(Cc2cccc3cccnc23)CC1 do in these assays?
FMDV FLuc: 9.4%; FMDV Renilla: -17.0%

How did Cc1nc(NC(=O)c2cccc(OCC(C)C)c2)ccc1Br do in these assays?
FMDV FLuc: 132.1%; FMDV Renilla: 7.1%

What do the screens show for `Cc1ccc(Cl)cc1-n1nnc(-c2nsc(NC(=O)c3ccccc3Cl)n2)c1C`?
FMDV FLuc: 111.5%; FMDV Renilla: -15.4%

Results for Cc1cc(C)cc(C(=O)NCCc2csc(-c3ccc(C(F)(F)F)cc3)n2)c1 ?
FMDV FLuc: -14.7%; FMDV Renilla: 1.8%

Results for CCOC(=O)c1nc(NCc2ccc(F)cc2)c2ccccc2n1 ?
FMDV FLuc: -4.4%; FMDV Renilla: -11.2%

What do the screens show for `C=CCNc1nc2c(c(=O)n(C)c(=O)n2C)n1CC(O)COc1ccc(OC)cc1` (stereo unspecified)?
FMDV FLuc: inconclusive; FMDV Renilla: 22.4µM*

What do the screens show for `CCCCOc1ccc(NC(=O)C(C)Oc2ccccc2F)c2cccnc12` (stereo unspecified)?
FMDV FLuc: 16.7%; FMDV Renilla: 11.8%

What do the screens show for `COc1ccc(CNc2cc(-c3ccc(OC)cc3)nc3nncn23)cc1`?
FMDV FLuc: -16.8%; FMDV Renilla: -20.9%

How did CC(=O)c1cccc(NC(=O)Nc2cccc(Br)c2)c1 do in these assays?
FMDV FLuc: 11.0%; FMDV Renilla: 2.3%

How did CCn1c(SCc2coc(-c3cccs3)n2)nnc1C1CC1 do in these assays?
FMDV FLuc: 0.0%; FMDV Renilla: 6.8%

How did Clc1cccc(N2CCN(c3ncnc4c3nc3n4CCCC3)CC2)c1 do in these assays?
FMDV FLuc: 0.0%; FMDV Renilla: inconclusive

What do the screens show for `Fc1ccc(COc2cccc(CNCC3CCNCC3)c2)cc1`?
FMDV FLuc: inconclusive; FMDV Renilla: 31.6µM*

Results for Cc1cc(C)n(-c2nc3c(c(=O)n(CCc4ccccc4)c(=O)n3C)n2CCC(C)C)n1 ?
FMDV FLuc: inconclusive; FMDV Renilla: 5.01µM*

What do the screens show for `CN(Cc1ccco1)C(=O)c1ccc(-n2cnnn2)cc1`?
FMDV FLuc: -13.8%; FMDV Renilla: -9.7%

How did CCCn1nc(C(=O)OCC(=O)N2CC(=O)Nc3ccccc32)c2ccccc2c1=O do in these assays?
FMDV FLuc: 0.0%; FMDV Renilla: 19.7%

Results for CC1CCN(C(=O)CCc2nc3sc4c(c3c(=O)[nH]2)CCCCC4)CC1 ?
FMDV FLuc: -1.1%; FMDV Renilla: -15.3%

What do the screens show for `COc1ccc(CNCCc2c(C)[nH]c3ccc(OC)cc23)c(F)c1`?
FMDV FLuc: 8.91µM*; FMDV Renilla: 7.08µM*

Results for Cc1[nH]c(SCC(=O)Nc2cccc(S(=O)(=O)N3CCCC3)c2)nc1Cc1ccccc1 ?
FMDV FLuc: 14.1µM*; FMDV Renilla: -16.2%

What do the screens show for `CC1CCCCC1NC(=S)NN` (stereo unspecified)?
FMDV FLuc: 0.0%; FMDV Renilla: 24.5%

What do the screens show for `Cc1oc(-c2cccs2)nc1CC(=O)NCC1CCCO1` (stereo unspecified)?
FMDV FLuc: 6.7%; FMDV Renilla: -9.6%

What do the screens show for `COc1ccc(NC(=O)C2CCN(c3nc4ccccc4nc3OC)CC2)c(OC)c1`?
FMDV FLuc: 8.6%; FMDV Renilla: 8.2%

What do the screens show for `CC(C)(CNC(=O)c1cc(-c2ccc3c(c2)CCCC3)on1)N1CCOCC1`?
FMDV FLuc: 6.8%; FMDV Renilla: 0.3%

Results for COc1ccc(C(=O)N2CCN(c3ccc([N+](=O)[O-])c(-n4nc(C)c5ccccc5c4=O)c3)CC2)cc1 ?
FMDV FLuc: -9.0%; FMDV Renilla: -6.4%

How did N#Cc1ccccc1Sc1ccccc1C(=O)OCC(=O)Nc1ccccc1 do in these assays?
FMDV FLuc: 18.3%; FMDV Renilla: -2.2%

How did COc1cc(OC)cc(-c2nnc(Cc3ccccc3Cl)o2)c1 do in these assays?
FMDV FLuc: 0.0%; FMDV Renilla: 202.9%

What do the screens show for `COc1ccc(Cn2c(CCC(=O)Nc3ccc(C)cc3C)nc3cccnc32)cc1`?
FMDV FLuc: -10.7%; FMDV Renilla: -2.9%

Results for COc1ccccc1CNCCc1ccccc1 ?
FMDV FLuc: 1.1%; FMDV Renilla: -5.6%

What do the screens show for `CCOc1ccc(-c2nc(CSCC(=O)N3CCN(c4cccc(C(F)(F)F)c4)CC3)c(C)o2)cc1`?
FMDV FLuc: 28.2µM*; FMDV Renilla: inconclusive

How did CCOP(=O)(OCC)c1nc(-c2ccco2)oc1NCc1ccc(F)cc1 do in these assays?
FMDV FLuc: 3.4%; FMDV Renilla: 127.9%

How did CCn1nc(C(=O)Nc2ccc3nc(SC)sc3c2)c2ccccc2c1=O do in these assays?
FMDV FLuc: 87.6%; FMDV Renilla: -2.1%

Results for CN(C)CCCNC(=O)c1cc(-c2ccccc2)nc2ccccc12 ?
FMDV FLuc: -10.6%; FMDV Renilla: -13.6%

How did N#CCOc1ccc2ccccc2c1 do in these assays?
FMDV FLuc: 12.6µM*; FMDV Renilla: 1.4%

Screens as filed in PubChem.
